# A selection: hits, their analogues and other compounds. The true share with any hit is near 11%.
# JMJD2A Tudor = inhibitors of human JMJD2A Tudor domain; AlphaScreen JMJD2A-Tudor / H3K4me3 peptide binding; Potency, µM (top dose mostly 114 µM), for the others: at the highest dose activity change, negative = inhibition, hits mostly inhibitors; 390,000 compounds, 4.4% hits; further: potency means the concentration at half of the fitted maximal effect; on the % scale 0 is the no-effect control and ±100 the full control effect; nearly all actives have a fitted effect of over 50% in size
# L3MBTL1 inh-1 = inhibitors of human L3MBTL1 | Q9Y468 | AlphaScreen L3MBTL1–H3K9me1 peptide binding | Potency, µM (titrated, usually from 57.1 µM), inactives show at the highest dose activity, negative = inhibition, actives largely listed as inhibitors | 230,000 compounds, 0.66% hits | AID 485360; further: potency means the concentration at half of the fitted maximal effect; on the % scale 0 is the no-effect control and ±100 the full control effect; nearly all actives have a fitted effect of over 60% in size
# Target sequence (Q9Y468 whole entry, looked up): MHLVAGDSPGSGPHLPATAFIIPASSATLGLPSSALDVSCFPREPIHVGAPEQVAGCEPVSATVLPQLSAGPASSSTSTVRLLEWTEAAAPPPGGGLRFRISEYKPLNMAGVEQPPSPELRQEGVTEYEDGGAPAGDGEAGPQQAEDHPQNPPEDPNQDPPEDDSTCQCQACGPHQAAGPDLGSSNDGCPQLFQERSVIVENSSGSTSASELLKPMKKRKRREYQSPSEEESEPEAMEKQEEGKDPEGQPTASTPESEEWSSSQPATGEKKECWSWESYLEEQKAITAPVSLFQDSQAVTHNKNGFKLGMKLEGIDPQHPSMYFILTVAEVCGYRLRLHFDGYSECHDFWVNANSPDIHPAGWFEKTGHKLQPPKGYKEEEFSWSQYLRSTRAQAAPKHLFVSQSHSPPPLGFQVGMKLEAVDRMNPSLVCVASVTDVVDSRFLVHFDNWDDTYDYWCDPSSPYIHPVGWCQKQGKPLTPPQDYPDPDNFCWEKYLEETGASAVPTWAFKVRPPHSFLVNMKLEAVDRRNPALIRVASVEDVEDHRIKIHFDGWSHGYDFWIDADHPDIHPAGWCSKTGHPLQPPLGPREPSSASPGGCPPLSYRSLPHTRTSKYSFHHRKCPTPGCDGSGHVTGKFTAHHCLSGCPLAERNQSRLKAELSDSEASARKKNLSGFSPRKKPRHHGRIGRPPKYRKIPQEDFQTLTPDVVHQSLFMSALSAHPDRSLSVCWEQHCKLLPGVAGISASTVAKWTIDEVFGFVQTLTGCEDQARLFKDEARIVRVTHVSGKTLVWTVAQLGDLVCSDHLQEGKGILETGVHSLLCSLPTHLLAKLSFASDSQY
#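 Displacement of a biotinylated histone H3(1-15) peptide monomethylated at Lys9 (75 nM) from L3MBTL1 (50 nM) was measured by AlphaScreen after a 30 min room-temperature compound incubation; cefsulodin titration served as intraplate control.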
# G9a block = G9a (human) methyltransferase inhibition | Q96KQ7 | Potency, µM (doses to about 102 µM), inactives show top-dose activity, negative = inhibition, actives largely listed as inhibitors | G9a H3K9 monomethylation, AlphaScreen, 2 h | 350,000 compounds, 8.8% hits; further: potency means the concentration at half of the fitted maximal effect; on the % scale 0 is the no-effect control and ±100 the full control effect; nearly all actives have a fitted effect of over 75% in size
#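 Using a bead-based AlphaScreen, monomethylated H3K9 product from 2 h room-temperature reactions (G9a 20 nM, peptide 500 nM, SAM 20 uM) was detected with 0.5 ug/mL rabbit anti-H3K9me1 antibody.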
# BAZ2B block = blocks human BAZ2B. Q9UIF8. AlphaScreen BAZ2B-H3K14Ac peptide displacement. Potency, µM (series often up to 114 µM), for the others: at the highest dose activity change, negative = inhibition, hits mostly inhibitors. 360,000 compounds, 4.4% hits. AID 504333; further: potency means the concentration at half of the fitted maximal effect; on the % scale 0 is the no-effect control and ±100 the full control effect; nearly all actives have a fitted effect of over 60% in size
#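 BAZ2B (50 nM) with biotin-H3(5-23)K14Ac peptide (50 nM) in PBS pH 7.4, 0.01% Tween-20, preformed 30 min, then compound 30 min at room temperature; top concentration 110uM. AlphaScreen streptavidin donor/nickel chelate acceptor beads (10 ug/mL final), 20 min dark, signal read.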
# HP1b binding inh = blocks HP1-beta chromodomain binding to methylated histone tails; Potency, µM (series often up to 114 µM), for inactives: top-dose activity change, negative = inhibition, actives largely listed as inhibitors; P83916; 390,000 compounds, 0.56% hits; AlphaScreen HP1-beta / biotin-H3K9me3 peptide binding; AID 540317; further: potency means the concentration at half of the fitted maximal effect; nearly all actives have a fitted effect of over 70% in size
#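 HP1-beta protein (50 nM final) preincubated 30 min at room temperature with biotinylated H3(1-18)K9me3 peptide (50 nM) in PBS pH 7.4, 0.01% Tween-20, then compound added for 30 min. AlphaScreen streptavidin donor/nickel chelate acceptor beads (10 ug/mL final), 30 min dark, luminescence read.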
# L3MBTL1 inh-2 = validation of human L3MBTL1 methyl-lysine binding inhibitors; shares compounds with L3MBTL1 inh-1; L3MBTL1 methyl-lysine binding inhibition, biochemical qHTS; AID 540279; Potency, µM, actives largely listed as inhibitors; 500 compounds, 91% hits; further: potency means the concentration at half of the fitted maximal effect; nearly all actives have a fitted effect of over 70% in size
# AlphaScreen ctr2 = counter-screen for L3MBTL1 inhibitors: AlphaScreen signal interference | Potency, µM (top dose mostly 57.1 µM), inactives show top-dose activity change, negative = inhibition, most hits filed as inhibitors | 500 tested, under 10 active | AlphaScreen counterscreen, signal inhibition | AID 602224 | shares compounds with L3MBTL1 inh-1; further: potency means the concentration at half of the fitted maximal effect; 0% is about no effect
# ME-1 growth = reduces ME-1 leukemia cell proliferation; shares compounds with BAZ2B block; ME-1 cell proliferation, ATP luminescence, 48 h; Potency, µM (doses to about 56.1 µM), inactives show at the highest dose activity change, negative = inhibition, most hits filed as inhibitors; 140 compounds, 20% hits; AID 504370
# Numbers without * were called inactive; ? = inconclusive; . = no result shown; ! = not active in a repeat; [ ] = remark or other dose. The call rests on the fitted dose curve; in most records, active means well fitted curve in the direction sought with a large enough effect; inconclusive means small, poorly fitted or top-dose-only effect, or another doubt; inactive means no such curve, though single readings can be large; an effect the other way counts as inactive or inconclusive.
SMILES,JMJD2A Tudor,L3MBTL1 inh-1,G9a block,BAZ2B block,HP1b binding inh,L3MBTL1 inh-2,AlphaScreen ctr2,others
O=C(Nc1ccc(Cl)c(Cl)c1)c1ccco1,6.8%,11.9%,.,?,35.5%,.,.,
CCn1nc(-c2ccccc2)nc2c(=O)n(C)c(=O)nc1-2,-14.4%,0.708µM*,?,3.1%,35.5%,.,.,ME-1 growth=11.2µM*
Cc1cc(/C=C2\C(=O)NC(=O)N(Cc3ccco3)C2=O)c(C)n1-c1ccc(C(=O)O)cc1,-32.1%,28.2µM*,50.1µM*,50.1µM*,?,13.4*,0.7%,
Cc1ccc(NC(=O)N(Cc2ccc3c(c2)OCO3)C2CCN(Cc3ccccc3)CC2)cc1Cl,?,.,?,-38.9%,-1.1%,.,.,
COc1ccc2c(c1)c(C(=O)O)c(C)n2CC(C)C,-9.8%,.,8.8%[12.7 µM],-2.2%,18.9%,.,.,
COC(=O)C1=C(c2ccc3ccccc3c2)C[C@@H]2CC[C@H]1N2C(=O)NCC1CC1,-7.7%,-1.1%,-16.2%[0.501 µM],-9.5%,27.5%,.,.,
CCCCc1ccc(C(=O)O)nc1,8.6%,8.91µM*,5.97µM*!,3.98µM*,32.7%,.,.,ME-1 growth=?
O=C1NC(=S)N(C2CC2)C(=O)/C1=C/c1ccc2c(c1)CCN2CCCCl,44.7µM*,31.6µM*,11.2µM*,31.6µM*,?,4.23*,-1.7%,
CCc1ccc(CNC(=O)C2CCN(C(=O)c3ccc(-n4c(C)cc5ccccc54)s3)CC2)cc1,-27.6%,.,-28.8%[59 µM],?,22.8%,.,.,
Cc1nn(Cc2ccccc2)c(C)c1C(=O)OCC(=O)NCc1ccco1,2.0%,.,?,-18.2%,14.8%,.,.,
O=C1NC(=O)N(Cc2ccc(F)cc2)C(=O)/C1=C\c1ccoc1,79.4µM*,20µM*,39.8µM*,50.1µM*,?,7.52*,1.0%,
CCOc1ccc(N2C(=O)/C(=C/c3ccc(C)o3)C(=O)NC2=S)cc1,25.1µM*,22.4µM*,.,?,?,2.67*,7.0%,
C[n+]1c2cc(N)ccc2cc2ccc(N)cc21,?,.,?,.,29.1%,.,.,
COc1ccccc1CNC(=O)C(NS(=O)(=O)c1ccc2c(c1)oc(=O)n2C)C(C)C (stereo unspecified),-6.2%,.,-2.7%,-1.9%,45.9%,.,.,
CN1CCC(N2CC3CC(C2)c2cccc(=O)n2C3)CC1 (stereo unspecified),-24.1%,39.8µM*,?,3.3%,12.5%,26.7*,12.6%,
Cc1ccc(CCNC(=O)Cn2nc(C)c3c(C)n(-c4ccc(C)cc4)nc3c2=O)cc1,5.2%,.,-2.1%[59 µM],?,42.9%,.,.,
C[C@@]12C(=O)N(Cc3ccco3)CC(=O)N1[C@H]1c3ccccc3OC[C@@H]1[C@@H]2c1ccccc1,?,-6.4%,.,.,-11.1%,.,.,
CN(C)c1ccc(C=C2C(=O)NC(=O)NC2=O)cc1,-1.4%,.,.,.,1.0%[57 µM],.,.,
Cc1cc(/C=C2\C(=O)NC(=O)N(Cc3ccccc3Cl)C2=O)c(C)n1-c1ccc(C(=O)O)cc1,?,28.2µM*,25.1µM*,50.1µM*,70.8µM*,5.32*,7.9%,
C/C(CC(=O)N1CCN(C=O)CC1)=N\NC(=O)c1cccc([N+](=O)[O-])c1,-14.4%,-10.1%,20.2%,?,11.7%,.,.,
Cc1cc(/C=C2\C(=O)NC(=O)N(Cc3ccccc3)C2=O)c(C)n1-c1ccc(Cl)c(C(=O)O)c1,44.7µM*,4.47µM*,12.6µM*,31.6µM*,-87.2%,0.752*,-10.6%,

# From PubChem
